The subject of this assay is AmpC beta-lactamase (E. coli). The assay can be described thus: AmpC inhibition relative to DMSO; higher = more inhibition. How it is done:
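Aggregation counter-screen: inhibition of E. coli AmpC beta-lactamase (5 nM, nitrocefin substrate, 50 mM sodium phosphate pH 7.0, RT, 5 min) by KAT inhibitors at 4, 11, 33 and 100 uM, with or without 0.01% Triton X-100. Percent inhibition is relative to DMSO controls. Four technical replicates.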

[1] abbreviates: 4 µM, detergent: 0.01% Triton X-100.
The mark [2] stands for this setting: 11 µM, detergent: 0.01% Triton X-100.
Where [3] appears, read: 33 µM, detergent: 0.01% Triton X-100.
Where [4] appears, read: 100 µM, detergent: 0.01% Triton X-100.
Where [5] appears, read: 100 µM, detergent: no detergent.

This note sets out measurements from the supplement of paper PMC10011410.

The structures appear in SMILES notation. ± gives the standard deviation of the averaged measurements.

Take `CCCC1(c2ccccc2)NC(=O)N(CC(=O)N(C)Cc2c(F)cccc2Cl)C1=O` (stereo not given): the AmpC inhibition by setting is: under setting [1], 14.2 ± 2.9%; (4 µM, detergent: no detergent) -1.7 ± 2%; under setting [2], 7.15 ± 9.5%; (11 µM, detergent: no detergent) 11.6 ± 7.8%; under setting [3], 6.15 ± 7.3%; (33 µM, detergent: no detergent) 5.75 ± 6.8%. For the same compound, the AmpC inhibition worked out at 6.78 ± 1.8% under setting [4] and 3.79 ± 0.91% under setting [5].
On to `O=C(NNS(=O)(=O)c1ccccc1)c1cc(-c2ccnnc2)ccc1F`, for which the AmpC inhibition by setting is: under setting [1], 9.2 ± 1.8%; (4 µM, detergent: no detergent) 2.19 ± 10%; under setting [2], 3.76 ± 1.8%; (11 µM, detergent: no detergent) 16.9 ± 8%; under setting [3], 3.27 ± 1.3%; (33 µM, detergent: no detergent) 5.35 ± 1.6%. Moreover, the AmpC inhibition under setting [4] was 12.2 ± 5.5% and the AmpC inhibition under setting [5] turned out to be 11.9 ± 7.5%.
For `COc1ccc(/C(Cl)=C(/C=O)c2ccc(OC)cc2)cc1`, the AmpC inhibition by setting is: under setting [1], -3.57 ± 3.7%; (4 µM, detergent: no detergent) -5.33 ± 6.8%; under setting [2], 3.37 ± 5.7%; (11 µM, detergent: no detergent) 3.21 ± 3.9%; under setting [3], 8.7 ± 7.1%; (33 µM, detergent: no detergent) 0.384 ± 4.4%. Further, the AmpC inhibition by setting is: under setting [4], 3.87 ± 1.3%; under setting [5], 12.1 ± 2.9%.
As to `CCCCCCCc1ccc(CCc2cccc(O)c2C(=O)O)cc1`, the AmpC inhibition reads like this: under setting [1], 1.37 ± 5%; (4 µM, detergent: no detergent) -4.68 ± 3.5%; under setting [2], 8.12 ± 2.9%; (11 µM, detergent: no detergent) 61 ± 10%; under setting [3], 9.04 ± 3.8%; (33 µM, detergent: no detergent) 97.2 ± 1.9%. The AmpC inhibition amounted to 8.27 ± 3.7% under setting [4] and 99.4 ± 1.4% under setting [5].
Take `O=C(OCC)/C(C(OCC)=O)=C\CCCCCCCCCCCCCC`: the AmpC inhibition by setting is: under setting [1], 5.31 ± 3.4%; (4 µM, detergent: no detergent) -0.349 ± 2.3%; under setting [2], 1.25 ± 19%; (11 µM, detergent: no detergent) 41.5 ± 10%; under setting [3], 6.47 ± 3.7%; (33 µM, detergent: no detergent) 50.3 ± 16%. Further, the AmpC inhibition was 1.39 ± 4.3% under setting [4] and 86.8 ± 6.6% under setting [5].
